The source of these data is PubChem BioAssay (NCATS).

Records with an inconclusive call do not appear. Values without a mark were called inactive. Calls of active or inactive are those of the source. Calls follow the shape of the dose curve; as a rule, active = well fitted cell-killing curve with a large enough effect; inconclusive = small, poorly fitted or top-dose-only effect, or effect the other way; inactive = flat fitted curve, though single readings scatter.
% is scaled to controls: 0 for no effect and ±100 for the full control effect; potency is read from the fitted curve at half-maximal effect.

The subject of one experiment is C33A. Nature of the experiment: Primary qHTS to identify gynecologic anti-cancer compounds using libraries of approved drugs and bioactive compounds (AID 1345084). Also: nearly all actives have a fitted effect of over 55% in size. Conditions: Gynecologic cancer cell panel viability, ATPlite luminescence, 48 h; series mostly up to 57.5 µM; activity change, negative = cytotoxicity: at the top concentration. Summed up: (§1)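 Measured: luminescence after ATPlite addition (15 min, RT). Exposure: 48 h, 37 C, 5% CO2.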
(qHTS replaces the single test concentration by a dilution series.)
As to `CC(C)(O)c1cc2nc(-c3cnc(N)nc3)nc(N3CCOCC3)c2s1`, the Potency is 3.55 µM (active).
Regarding `COc1cc(C)c(Sc2cnc(NC(=O)c3ccc(CNC(C)C(C)C)cc3)s2)cc1C(=O)N1CCN(C(C)=O)CC1` (configuration not stated), the “activity change, negative = cytotoxicity” value was -16%.
Take `COc1cc2c(Nc3ccc(NC(=O)c4ccccc4)cc3)ncnc2cc1OCCCN1CCOCC1`: the Potency is 25.1 µM (active).
As to `Cc1cc(Nc2nc(N[C@@H](C)c3ccc(F)cc3)c(C#N)cc2F)n[nH]1`, the “activity change, negative = cytotoxicity” value was -5.26%.
As for `COc1cccc2nc(-c3cccs3)nc(NN3C(=O)C=C(C)C3=O)c12`, the Potency is 31.6 µM (active).
`Cc1cc(N2CCOCC2)cc2[nH]c(-c3c(NC[C@@H](O)c4cccc(Cl)c4)cc[nH]c3=O)nc12`: the “activity change, negative = cytotoxicity” value is -2.23%.
On the same count and under the same terms, the figure for `Cc1cc(Nc2cc(N3CCN(C)CC3)nc(Sc3ccc(NC(=O)C4CC4)cc3)n2)n[nH]1` is -11.8%; for `Nc1cccc(-c2cc3c(Oc4cccc(O)c4)ncnc3[nH]2)c1` it is -31.8%.

A further experiment deals with CAOV3. The experiment is described as above. Conditions: Gynecologic cancer cell panel viability, ATPlite luminescence, 48 h; series mostly up to 57.5 µM; activity change, negative = cytotoxicity: at the top concentration. A digest of the protocol:
as §1
(In general: ATP-based viability assays read luminescence as a measure of living cells.)
For the compound `Cc1cc(C(=O)N2CCN(c3cccc(Cl)c3)CC2)n(-c2ccccc2)n1`, the “activity change, negative = cytotoxicity” value is -18%.
As for `Fc1cc(-c2cccc3ncc(-c4cnn(C5CCNCC5)c4)nc23)cc(F)c1CN1CCOCC1`, the Potency is 31.6 µM (active).
As to `CC[C@@H]1C(=O)N(C)c2cnc(Nc3ccc(C(=O)NC4CCC(N5CCN(CC6CC6)CC5)CC4)cc3OC)nc2N1C(C)C` (some centres not stated), the Potency is 12.6 µM (active).
Take `CNC(=O)CN1CCC(Oc2cc3c(Nc4cccc(Cl)c4F)ncnc3cc2OC)CC1`: the “activity change, negative = cytotoxicity” value is -27.6%.
With `CC(C)c1cc(C(=O)N2Cc3ccc(CN4CCN(C)CC4)cc3C2)c(O)cc1O`, the Potency was 3.98 µM (active).

For the next experiment, the system named is CASKI. The experiment is described as above. To be noted: Gynecologic cancer cell panel viability, ATPlite luminescence, 48 h; series mostly up to 57.5 µM; activity change, negative = cytotoxicity: at the top concentration. Summed up:
as §1
For the compound `Cc1cnc(Nc2ccc(F)cc2Cl)nc1-c1c[nH]c(C(=O)N[C@H](CO)c2cccc(Cl)c2)c1`, the Potency was 25.1 µM (active).
For `C=CC(=O)Nc1cc2c(Nc3ccc(F)c(Cl)c3)ncnc2cc1OCCCN1CCOCC1`, the Potency was 8.91 µM (active).
Take `Nc1ncnc2c1c(-c1cnc3[nH]ccc3c1)nn2C1CCCC1`: the Potency was 11.2 µM (active).
Regarding `CNC(=O)c1ccccc1Nc1nc(Nc2ccc(N3CCOCC3)cc2OC)ncc1Cl`, the Potency was 10 µM (active).
For the compound `COC(=O)C1=C(C)NC(C)=C(C(=O)OCCN2CCN(C(c3ccccc3)c3ccccc3)CC2)C1c1cccc([N+](=O)[O-])c1` (configuration not stated), the “activity change, negative = cytotoxicity” value is -13.2%.
As for `CN1CCN(Cc2ccc(NC(=O)Nc3ccc(Oc4cc(NC(=O)C5CC5)ncn4)cc3)cc2C(F)(F)F)CC1`, the Potency was 1.78 µM (active).
Same read-out and setting: to `Cc1nc(Nc2n[nH]c3c2CN(C(=O)N[C@H](CN(C)C)c2ccccc2)C3(C)C)c2sccc2n1` belongs 7.94 µM (active); to `Cc1[nH]nc2ccc(-c3cncc(OC[C@@H](N)Cc4ccccc4)c3)cc12`, 6.31 µM (active).
Consider `Cn1cc(-c2ccncc2)c(-c2ccc(OCc3ccc4ccccc4n3)cc2)n1`, for which the “activity change, negative = cytotoxicity” value is 5.16%.
On to `C=CC(=O)Nc1cccc(Oc2nc(Nc3ccc(N4CCN(C)CC4)cc3)ncc2Cl)c1`, for which the Potency was 10 µM (active).
As for `CC[C@@H]1C(=O)N(C)c2cnc(Nc3ccc(C(=O)NC4CCC(N5CCN(CC6CC6)CC5)CC4)cc3OC)nc2N1C(C)C` (some centres not stated), the Potency is 17.8 µM (active).
Consider `O=C(O)c1ccc2c(c1)nc(Nc1cccc(Cl)c1)c1ccncc12`, for which the Potency is 35.5 µM (active).
As to `CCS(=O)(=O)c1cccc(-c2cc(C(=O)NC3CCN(C)CC3)c(C)c3[nH]c4ncc(C)cc4c23)c1`, the Potency is 2.82 µM (active).
Take `O=C(Cc1ccc(-c2ccc(OCCN3CCOCC3)cc2)cn1)NCc1ccccc1`: the “activity change, negative = cytotoxicity” value is -35.4%.
